Measured values published in PubChem BioAssay AID1794844 (National Center for Advancing Translational Sciences (NCATS), 2023).
Hit rate of the full screen: of about 2,800 compounds, fewer than 10 were called active. Inconclusive results (about 7%) are left out. The list is a sample of the results. Values without a mark were called inactive. Calls come from the whole dose curve; as a rule, active = well fitted inhibition curve with a large enough effect; inconclusive = small, poorly fitted or top-dose-only effect; inactive = no such curve, though single readings can be large or run the other way.

These molecules were tested against Metallo-beta-lactamase type 2 (Klebsiella pneumoniae) (UniProt C7C422) (assay: qHTS to identify inhibitors of the New Delhi Metallo-beta-lactamase (NDM): Nitrocefin screen against the machine-based learning selections.). Conditions: NDM-1 enzyme, nitrocefin hydrolysis, absorbance 485 nm; series mostly up to 38.4 µM; activity, negative = inhibition: at the top concentration.
Sequence of Metallo-beta-lactamase type 2 (Klebsiella pneumoniae) (C7C422 whole entry, looked up): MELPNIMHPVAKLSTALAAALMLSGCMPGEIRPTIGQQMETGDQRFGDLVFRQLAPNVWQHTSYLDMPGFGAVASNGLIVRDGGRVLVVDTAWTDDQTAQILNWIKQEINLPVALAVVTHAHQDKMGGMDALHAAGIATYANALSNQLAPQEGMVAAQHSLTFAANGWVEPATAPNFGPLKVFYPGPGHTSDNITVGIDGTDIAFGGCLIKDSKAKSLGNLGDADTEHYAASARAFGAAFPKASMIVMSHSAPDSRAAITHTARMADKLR
Text: Assay Submitter (PI): James Inglese Ph.D., Patricia Dranchak Ph.D., Mahesh Aitha Ph.D. Assay Development and Screening Technology Laboratory (ADST) National Center for Advancing Translational Sciences (NCATS), Rockville, MD National Institute of Health (NIH), Bethesda, Maryland The metallo-beta-lactamases (MBL) are a main antibiotic resistance mechanism evolved by bacteria. There is an urgent clinical need for MBL inhibitors to mitigate this growing threat. To support a machine-based learning study, qHTS has been used to experimentally test inhibitors identified by prediction tools.
PROTOCOL TABLE (as described by Inglese et al., 2007) SEQUENCE No. (e.g., 1, 2, 3, etc.); […] (e.g., enzyme, Incubation, Reagent, etc.); VALUE; DESCRIPTION Primary Screen 1; NDM-1; 4 uL of 3 nM enzyme [2 nM final] in 50 mM HEPES (pH 7.0), 1 uM […], 0.01% Tween20; Use BioRaptr to dispense into two sets of Aurora black, clear bottom high base 1536-well plates 2; Compounds; 23 nL; Use Pin Tool (Wako) to transfer DMSO control and library compounds in DMSO 3; Incubate; >30 min 4a; Reagent; 2 uL of 50 uM nitrocefin [16.7 uM final] to one set of assay plates 4b; Reagent; 2 uL of 150 uM meropenem [50 uM final] to second set of assay plates 5a; Incubate; 15 min 5b; Incubate; 30 min 6a; Detector; Absorbance at 485 nm (bandwidth = 5 nm, 25 flashes/well) on Tecan Infinity 6b; Detector; Absorbance at 300 nm (bandwidth = 5 nm, 25 flashes/well) on Tecan Infinity NOTES (numbers refer to sequence above) 1; Column 1 of each plate received assay buffer without enzyme and columns 2-48 received enzyme for a final assay concentration of 2 nM. 2; Control plate contained DMSO in columns 1, 2, 3, and 4. 3; Compound interaction with enzyme. 4; Nitrocefin and meropenem substrates were prepared in the same assay buffer as step 1 for a final assay concentration of 16.7 uM and 50 uM, respectively, and added to all wells across respective sets of assay plates. 5; Default reader settings were applied for absorbance read at 485 nm (nitrocefin) or 300 nm (meropenem), bandwidth = 5 nm, 25 flashes/well. References: Inglese J, Shamu CE, Guy RK. 2007. Reporting data from high-throughput screening of small-molecule libraries. Nat Chem Biol. doi:10.1038/nchembio0807-438 Yasgar A, Shinn P, Jadhav A, Auld D, Michael S, Zheng W, Austin CP, Inglese J, Simeonov A. 2008. Compound Management for Quantitative High-Throughput Screening. J Lab Autom 13:79 - 89. doi:10.1016/j.jala.2007.12.004
Potency is the fitted concentration of half-maximal effect.
Throughout, for activity, negative = inhibition: % of control where 0% means no effect.

| Compound | activity, negative = inhibition | Potency |
| --- | --- | --- |
| C[S+](=O)([O-])Nc1cccc(-c2cc(-c3cccnc3)c3cncn3c2)c1 | -17.6% [at 57.5 µM] | – |
| COc1ccc2c(c1)nc1n2[C@@H](CNC(=O)c2ccncc2)COC1 | 0.0321% [at 57.5 µM] | – |
| COc1ccc(-c2nnc3n2CCN(C(=O)C(C)(C)C)C3)cc1 | 6.95% [at 57.5 µM] | – |
| COc1ccc(OC)c(CNC(=O)CC2CCOCC2)c1 | -2.81% | – |
| Cn1ccc2c(C(=O)NCCc3cnc[nH]3)nc(-c3cccnc3)cc21 | 0.339% [at 57.5 µM] | – |
| COC[C@H]1CCCN1C(=O)[C@@H](C)C1CC[C@@]2(C)CC[C@H](NC(=O)CC(C)(C)C)[C@@H](C)[C@@H]2[C@H]1O (some centres undefined) | -2.54% | – |
| COc1ccccc1C(O)c1nc(Nc2ccc(Cl)cc2)n[nH]1 (centres undefined) | 3.08% [at 57.5 µM] | – |
| CCNC(=O)[C@@H]1C[C@H](NC(=O)c2ccccc2)CN1Cc1scnc1C | -0.216% | – |
| O=C(c1ccoc1)N1CCCn2cc(-c3ccccc3)nc21 | 3.3% | – |
| O=C(Cc1ccccc1)Nc1ccnn1C1CCN(Cc2ccc3cccc(F)c3n2)CC1 | -1.06% | – |
| CNC(=O)C1(N2CCC[C@H]2C(=O)N2CCCC2)COC1 | 11.1% [at 76.7 µM] | – |
| CC1(C(=O)NCCc2ccccn2)CCc2cnc(NCc3ccccc3)nc21 (centres undefined) | -0.0818% [at 57.5 µM] | – |
| Cc1nc(CCC(=O)N2CCC(Cc3ccc(C(=O)O)cc3)C2)n[nH]1 (centres undefined) | 10.3% | – |
| CC(C)Cc1cc(C(=O)N2C[C@H](C3CC3)[C@@H](N)C2)n(C)n1 | -2.3% | – |
| Cn1c(CO[C@H]2CN(C(=O)c3cccnc3)C[C@H]2F)nc2ccccc21 | 0.8% [at 57.5 µM] | – |
| O=C1CO[C@H]2CN(c3nccc(C(F)(F)F)n3)C[C@H]2N1Cc1ccc(F)cc1 | 1.03% [at 57.5 µM] | – |
| NC(=O)CCNC(=O)C1=C[C@@H](NC(=O)c2cccs2)[C@@H](O)[C@H](O)C1 | 10.8% [at 57.5 µM] | – |
| COCCO[C@H]1C(=O)N(C2CCN(C(=O)c3cnccn3)CC2)[C@H]1c1ccncc1 | 5.4% | – |
| Cc1cc(Cn2cc3c4c(cccc42)[C@H](CC(C)C)N[C@H](C(=O)N2CCN(C)CC2)C3)no1 | -2.8% | – |
| COc1ccc(-c2cnc3[nH]cc(CC(=O)Nc4ccncc4)c3c2)cc1 | 42.4% [at 57.5 µM] | – |
| CC1(C)CN(C(=O)c2ccccc2Oc2ccccc2)CC1(C)O (centres undefined) | 1.27% | – |
| CSc1ncccc1C(=O)NC1CCCN(CCCc2ccccc2)C1 (centres undefined) | 9.24% | – |
| N#Cc1cccc(CN2CCOC[C@H]2c2ncc(-c3ccc(C(F)(F)F)cc3)[nH]2)c1 | 3.87% [at 57.5 µM] | – |
| COCc1cc(C[C@@H]2CC[C@H](O)[C@@H](CNS(=O)(=O)c3ccccc3)O2)no1 | -0.232% [at 57.5 µM] | – |
| Cc1ccccc1C1CCCN1Cc1ncccc1C(=O)O (centres undefined) | – | 13.4 µM (active) |

| Compound | activity, negative = inhibition | Potency |
| --- | --- | --- |
| Cc1nn2cc(CCNCC3(O)CNCCOC3)nc2s1 (centres undefined) | 2.59% | – |
| CC(=O)N1CCN(c2cc(-c3noc([C@@H]4CCCN4Cc4ccccc4C)n3)ccn2)CC1 | -0.621% | – |
| O=C(O)CN1CCC[C@]2(C(=O)O)CN(Cc3cccc(O)c3)CC[C@@H]12 | – | 3.35 µM (active) |
| COc1cccc(-c2cccc(CCOc3cnc4c(ccn4CC(=O)O)c3)c2)c1 | -1.17% [at 57.5 µM] | – |
| Cc1cccc(CN2CCCC3(CCN(Cc4cccc(O)c4)C3)C2)c1 (centres undefined) | 4.09% | – |
| O=C(c1ccc(Cn2cnnn2)cc1)N1CCC2(CC1)[C@H](O)C[C@@H]2OCCO | -2.43% | – |
| COCCNS(=O)(=O)c1cc(C(=O)O)cc(-c2ccc(OC)c(F)c2)c1 | -0.8% | – |
| COCCNC(=O)C[C@@H]1O[C@H](CNC(=O)c2cccc(F)c2)[C@@H](O)[C@H]1O | -2.43% [at 57.5 µM] | – |
| CCC1=C(C(=O)OC)C(c2ccccc2OC)N2C(CC(=O)N3CC(C)OC(C)C3)=CSC2=N1 (centres undefined) | -17.2% | – |
| NC(=O)C1CCCN(CCNc2cc(-c3ccccc3)nc3ccnn23)C1 (centres undefined) | 2.07% | – |
| Fc1ccc2nc([C@H]3CCN(C4CCC4)C3)[nH]c2c1 | 14% [at 76.7 µM] | – |
| O=C(NC1CC(=O)N(CCc2cccc(Cl)c2)C1)c1ccsc1 (centres undefined) | 1.1% | – |
| Cn1cc(C(NC(=O)c2ccc3c(c2)ncn3CCO)C2CC(O)C2)cn1 (centres undefined) | -11.3% | – |
| CCCN(CC1CCOC1)C(=O)Nc1cccc(F)c1C (centres undefined) | 1.38% | – |
| CS(=O)(=O)N[C@H]1C[C@H]2C(=O)Nc3ccc(-c4ccc5c(c4)OCO5)cc3C(=O)N2C1 | 8.55% [at 57.5 µM] | – |
| CN1C(=O)CC(C(=O)O)C12CCN(C(=O)CCc1cccnc1)CC2 (centres undefined) | 8.54% | – |
| CCN(CC)Cc1nc(C2(O)CCN(C)CC2)cs1 | -1.47% [at 76.7 µM] | – |
| CC[C@H]1CN(C(=O)NC(C)C)CC[C@H]1CC(=O)N(C)CCC#N | -12.7% [at 57.5 µM] | – |
| CCCS(=O)(=O)N1CCC(Cc2nc(-c3cccnc3)n[nH]2)C1 (centres undefined) | -6.34% | – |
| Cc1cnc(C(=O)N2CCCC(c3nc(-c4cccnc4)no3)CCNC(=O)CC2)cn1 (centres undefined) | -3.61% | – |
| c1cncc(-c2cnc([C@@H]3COCCN3Cc3ncc[nH]3)[nH]2)c1 | -25.1% [at 57.5 µM] | – |
| CCO[C@H]1C[C@@H](O)C12CCN(C(=O)c1cc(S(N)(=O)=O)ccc1F)CC2 | 1.64% | – |
| COc1cccc(N2C(=O)N[C@@H]3CCN(S(=O)(=O)c4ccccc4)[C@@H]3C2=O)c1 | 0.447% [at 57.5 µM] | – |
| O=c1c2nc(NCc3cccs3)ccc2ncn1Cc1ccccc1 | 0.467% [at 57.5 µM] | – |
